PubChem BioAssay
Activity calls are given as the source filed them.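 The calls were made as follows: active = at least 20% inhibition of 6-phosphogluconate dehydrogenase activity; inactive = the rest.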 Where a SMILES comes first, the peptide text is derived from it. Bridges are numbered along the chain shown (N, C = ends). [ ]: non-standard residue; d: D form. The star is where a group is joined. ξ: configuration not given here. ξDab(CH2SO3H) = NC(CCNCS(=O)(=O)O)C(=O)O; Octanoyl(6-Me) = CCC(C)CCCCC(=O)*; Dab = NCC[CH](N)C(=O)O

biological target: 6-phosphogluconate dehydrogenase, decarboxylating (Homo sapiens) (UniProt P52209); experiment: inhibition of human phosphogluconate dehydrogenase – biochemical, recombinant enzyme, NADPH absorbance, primary screen (AID 1159550); conditions: recombinant 6PGD, NADPH absorbance 341 nm; at 10 µM; stronger effect = higher value
Sequence (P52209 whole entry, looked up): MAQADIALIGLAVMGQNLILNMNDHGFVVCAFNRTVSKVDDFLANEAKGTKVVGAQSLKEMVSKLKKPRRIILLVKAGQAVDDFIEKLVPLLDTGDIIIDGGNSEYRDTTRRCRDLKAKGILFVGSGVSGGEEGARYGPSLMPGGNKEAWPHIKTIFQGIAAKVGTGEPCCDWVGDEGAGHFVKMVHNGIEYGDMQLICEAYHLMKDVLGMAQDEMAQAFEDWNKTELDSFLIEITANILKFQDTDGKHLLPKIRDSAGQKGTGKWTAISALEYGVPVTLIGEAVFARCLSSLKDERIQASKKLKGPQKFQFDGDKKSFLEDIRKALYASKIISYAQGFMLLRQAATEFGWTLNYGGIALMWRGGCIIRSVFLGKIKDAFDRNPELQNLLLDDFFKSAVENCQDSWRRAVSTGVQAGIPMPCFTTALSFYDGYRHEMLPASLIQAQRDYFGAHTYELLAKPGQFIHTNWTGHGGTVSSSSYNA

Row | SMILES | inhibition
1 | CC1(C)C=Cc2c(cc3occ(-c4ccc5c(c4)OCO5)c(=O)c3c2O)O1 | -4.68% (inactive)
2 | COc1ccc(C2COc3c(ccc(O)c3OC)C2)c(OC)c1O (centres undefined) | -5.05% (inactive)
3 | C=CC(C)(CCC1C(=C)CC(OC(C)=O)C2C(C)(C)CCCC12C)OC(C)=O (centres undefined) | 11.4% (inactive)
4 | CC1(C)C(=O)[C@H]2C[C@]3(O)C4=CC(=O)O[C@@H](c5ccoc5)[C@@]4(C)CCC3[C@](C)(C2=O)[C@H]1CC(=O)O (some centres undefined) | -7.25% (inactive)
5 | COc1c(Cl)c(C)c2c(c1Cl)OC(=O)c1c(C)c(Cl)c(OC)c(Cl)c1O2 | -8.06% (inactive)
6 | CC1=C2C(=COC(C)C2C)C(=O)C(C(=O)O)=C1O (centres undefined) | 10.6% (inactive)
7 | CC(=O)OCC(=O)[C@@]1(O)CC[C@H]2[C@@H]3CC[C@@H]4C[C@H](OC(C)=O)CC[C@]4(C)[C@H]3C(=O)C[C@@]21C | 4.42% (inactive)
8 | CC(=O)OC1C=C(C)C(COc2ccc3ccc(=O)oc3c2)C2(C)CCC(O)C(C)(C)C12 (centres undefined) | 9.19% (inactive)
9 | CC1(C)S[C@H]2[C@@H](NC(=O)[C@H](NC(=O)N3CCNC3=O)c3ccccc3)C(=O)N2[C@@H]1C(=O)O | 10.5% (inactive)
10 | CC1OC(OC2C(Oc3cc(O)c4c(=O)cc(-c5ccc(O)cc5)oc4c3)OC(CO)C(O)C2O)C(O)C(O)C1O (centres undefined) | -11.1% (inactive)
11 | CC1(C)C(=O)CC[C@@]2(C)C1C[C@@H](O)[C@@]1(C)C3=CC(=O)O[C@@H](c4ccoc4)[C@]3(C)CCC21 (some centres undefined) | -10.8% (inactive)
12 | CS(=O)(=O)CCCCN=C=S | 1.33% (inactive)
13 | COc1ccc(-c2c(O)c3c(OC)c4c(cc3oc2=O)OC(C)(C)CC4)cc1 | 1.85% (inactive)
14 | COC(=O)C[C@H]1C(C)(C)[C@H](O)[C@@H]2CC3=C4CC(O)O[C@@H](c5ccoc5)[C@@]4(C)CCC3[C@]1(C)C2=O (some centres undefined) | -7.8% (inactive)
15 | COc1ccccc1/C=C/C(=O)O | 11.5% (inactive)
16 | CN1c2ccccc2C(=O)N2CCc3c([nH]c4ccc(O)cc34)[C@H]21 | 3.55% (inactive)
17 | CC(=O)Oc1ccc2c(c1)CC[C@@H]1[C@@H]2CC[C@]2(C)C(=O)CC[C@@H]12 | -18% (inactive)
18 | CC(=O)O[C@H]1CC[C@]2(C)[C@H]3C(=O)C=C4[C@@H]5[C@@H](C)[C@H](C)CC[C@]5(C(=O)O)CC[C@@]4(C)[C@]3(C)CC[C@H]2C1(C)C | 4.87% (inactive)
19 | CCC(C)CCCCC(=O)NC(CCNCS(=O)(=O)O)C(=O)NC(C(=O)NC(CCNCS(=O)(=O)O)C(=O)NC1CCNC(=O)C(C(C)O)NC(=O)C(CCNCS(=O)(=O)O)NC(=O)C(CCNCS(=O)(=O)O)NC(=O)C(CC(C)C)NC(=O)C(CC(C)C)NC(=O)C(CCNCS(=O)(=O)O)NC1=O)C(C)O (centres undefined) ({Octanoyl(6-Me)}-[ξDab(CH2SO3H)]T[ξDab(CH2SO3H)][Dab][ξDab(CH2SO3H)]LL[ξDab(CH2SO3H)][ξDab(CH2SO3H)]T; lactam 4-C; configuration not given here) | 17.5% (inactive)
20 | C=CC(C1=CC(=O)C(OC)=C(OC)C1=O)c1ccccc1 (centres undefined) | 3.55% (inactive)

Row | SMILES | inhibition
21 | Oc1ccc2c(c1)OC[C@]1(O)Cc3cc(O)c(O)cc3C21 (some centres undefined) | 9.03% (inactive)
22 | Oc1ccc2c(c1)OC(c1ccc(O)c(O)c1)C(O)C2 (centres undefined) | 6.96% (inactive)
23 | Cc1occc(=O)c1/C=C/O | 0.162% (inactive)
24 | CC(=O)O[C@H](CC(=O)[O-])C[N+](C)(C)C | -15.2% (inactive)
25 | O=C1C[C@@H](c2ccccc2)Oc2cc(O)cc(O)c21 | 17.2% (inactive)
26 | COc1ccc(C(C)C(=O)c2ccc(O)cc2O)cc1 (centres undefined) | 10.6% (inactive)
27 | CC(=O)OC(C)(CCC=C(C)C)C1CC=C(C)CC1 (centres undefined) | 0.603% (inactive)
28 | CC(=O)O[C@H]1C[C@@H](O)C(C)(C)[C@@H]2C[C@@H](OC(C)=O)[C@]3(C)[C@H](CC[C@@]4(C)[C@@H](c5ccoc5)OC(=O)[C@H]5O[C@@]534)[C@@]12C | 1.48% (inactive)
29 | CC(C)CCCCCOC(=O)COc1ccc(Cl)cc1Cl | -8.81% (inactive)
30 | COc1ccc2c(c1)O[C@@H]1c3ccc(OC)cc3OC[C@H]21 | 0.294% (inactive)
31 | COc1ccc(-c2coc3c(OC)c(OC)cc(OC)c3c2=O)cc1 | 4.09% (inactive)
32 | O[n+]1ccccc1[S-].O[n+]1ccccc1[S-].[Zn] | 12.7% (inactive)
33 | CC(=O)O[C@@H]1CC2C(C)(C)C=CC(=O)[C@]2(C)C2CC[C@@]3(C)[C@H](c4ccoc4)OC(=O)C4OC43[C@@]21C (some centres undefined) | -6.87% (inactive)
34 | CC(C)C(N)C(=O)NC(Cc1c[nH]c2ccccc12)C(=O)O (centres undefined) | 4.18% (inactive)
35 | CC(C)C[C@H](NC(=O)[C@H](C)N)C(=O)O (H-Ala-Leu-OH) | -6.83% (inactive)
36 | CC(C)C[C@H](NC(=O)OCC1c2ccccc2-c2ccccc21)C(=O)O | 2.94% (inactive)
37 | CC[C@H]1OC(=O)[C@H](C)[C@@H](O[C@H]2C[C@@](C)(OC)[C@@H](O)[C@H](C)O2)[C@H](C)[C@@H](O[C@@H]2O[C@H](C)C[C@H](N(C)C)[C@H]2O)[C@](C)(O)C[C@@H](C)[C@@H]2NC(COCCOC)O[C@H]([C@H]2C)[C@]1(C)O (some centres undefined) | 5.47% (inactive)
38 | CO[C@H]1/C=C/O[C@@]2(C)Oc3c(C)c(O)c4c(O)c(c(/C=N/N5CCN(C)CC5)c(O)c4c3C2=O)NC(=O)/C(C)=C/C=C/[C@H](C)[C@H](O)[C@@H](C)[C@@H](O)[C@@H](C)[C@H](OC(C)=O)[C@@H]1C | 18.2% (inactive)
39 | CC1(C)C=CC(=O)[C@]2(C)[C@H]3CC[C@@]4(C)[C@H](c5ccoc5)OC(=O)[C@H]5O[C@]54[C@]3(C)C(=O)C[C@@H]12 | -8.35% (inactive)
